Experimental data: PubChem BioAssay
Peptide text beside a SMILES is read from it. * marks the point of attachment. CH2Cl = ClC*

Assay: viability loss with induced miR-34 in A549 – imaging, A549 dox-inducible miR-34, nuclei and caspase counts, primary screen (AID 1347080); note: test concentration not given here
Conditions: A549 miR-34 inducible, Hoechst nuclei count, 48 h; measured here: relative caspase fold change +Dox/-Dox

SMILES	fold change
C=C1[C@@H](C)[C@H]2[C@H](Cc3ccccc3)NC(=O)[C@]23OC(=O)/C=C/[C@H](O)CCC[C@@H](C)C/C=C/[C@H]3[C@@H]1O	1.09
CCCCC/C=C\C/C=C\C/C=C\C/C=C\CCCC(=O)N(C)C	1.14
COc1cc(CNC(=O)CCCCCCC(C)C)c(I)cc1O	0.817
CCCCCC(/C=C/C=O)OO (stereo not given)	1.26
CCCCC/C=C\C/C=C\C/C=C\C/C=C\CCCC(=O)NCCCC(=O)O	1.25
N#CC(C#N)=NNc1ccc(OC(F)(F)F)cc1	0.834
CCNC(=O)[C@H]1O[C@@H](n2cnc3c(N)ncnc32)[C@@H](O)C1O (stereo not given in full)	0.965
C=C1[C@@H](O)[C@@H]2O[C@@]3(CCC2O[C@@H]1[C@@H](O)C[C@H](C)C1O[C@@]2(CCCCO2)CC[C@H]1C)CC[C@H](/C=C/[C@@H](C)[C@@H]1CC(C)=C[C@@]2(O[C@H](C[C@@](C)(O)C(=O)O)CC[C@H]2O)O1)O3 (stereo not given in full)	0.814
C/C1=C/C(=O)O[C@@H]2C[C@@H](CC[C@H](C)/C=C\CC1)O[C@@](O)([C@@H]1CSC(=O)N1)C2	0.63
CCCCCCCCCCCCCCCC(=O)OC[C@H](COP(=O)([O-])OCC[N+](C)(C)C)OC(=O)CCCC=O	2.44
C=C(C)[C@@H]1CCC(C)=C[C@H]1c1c(OC)cc(CCCCC)cc1OC	1.03
CCCC[C@@H](C)[C@@H](OC(=O)C[C@@H](CC(=O)O)C(=O)O)[C@H](C[C@@H](C)C[C@H](O)CCCC[C@@H](O)C[C@H](O)[C@H](C)N)OC(=O)C[C@H](CC(=O)O)C(=O)O	1.82
CCCCC/C=C\C/C=C\C/C=C\C/C=C\CCCC(=O)N[C@H](C)COP(=O)(O)O	0.754
CCCCC/C=C\C/C=C\C/C=C\C/C=C\CCCC(=O)Nc1ccc([N+](=O)[O-])cc1	1.21
Clc1ccc(C2CC3CCC2N3)cn1 (stereo not given)	1.19
C[C@H](N)C(=O)N[C@@H](C)C(=O)N[C@@H](Cc1ccccc1)C(=O)CCl (H-Ala-Ala-Phe-CH2Cl)	1.41
CCCC(=O)N[C@H]1CCOC1=O	0.504
COC[C@H]1OC(=O)c2coc3c2[C@@]1(C)C1=C(C3=O)[C@@H]2CCC(=O)[C@@]2(C)C[C@H]1OC(C)=O	1.29

SMILES	fold change
CCCCC/C=C\C/C=C\C/C=C\C/C=C\CCCC(=O)NCCS(=O)(=O)O	1.07
CC1OC(O[C@H]2C[C@@H](O)[C@]3(CO)[C@H]4[C@H](O)C[C@]5(C)[C@@H](C6=CC(=O)OC6)CC[C@]5(O)[C@@H]4CC[C@]3(O)C2)C(O)C(O)C1O (stereo not given in full)	1.17
CNCCCCCCN(C)N(O)N=O	0.973
C[C@H](CCC(=O)O)C[C@H](C)C[C@H](C)C(=O)/C=C(\O)[C@H](C)C[C@H](C)C/C=C/[C@@H](C)[C@@H](O)[C@@H](C)[C@@H](O)C[C@@H]1CC[C@@](C)([C@H]2CC[C@@](C)([C@@H](C)O)O2)O1	0.922
CCCCC/C=C\C/C=C\C/C=C\C/C=C\CCCC(=O)O[C@H](COC(=O)CCCCCCCCCCCCCCCCC)COP(=O)([O-])OCC[N+](C)(C)C	0.766
CC(C)(O)[C@H]1O[C@H]2CC[C@@]3(C)[C@@](O)(CC[C@H]4Cc5c([nH]c6ccccc56)[C@@]43C)C2=CC1=O	1.67
COC(C/C=C/C=C/CC/C=C\CC(C)/C=C\C(=C/C(=O)O)CC(=O)O)/C(C)=C\C=C(/C)C(=O)O (stereo not given)	1.25
CCCCCC(=O)N[C@H]1CCOC1=O	0.721
CCCCCCC(C)(C)c1cc(OC)c2c(c1)OC(C)(C)[C@@H]1CC=C(C)C[C@@H]21	0.441
CCCCC/C=C\C/C=C\C/C=C\C/C=C\CCCC(=O)NCc1ccoc1	1.68
CCOC(=O)CN1C(=O)CC(C[C@@H](O)C2C[C@@H](C)C[C@H](C)C2=O)CC1=O (stereo not given in full)	1.21
CC1(O)C[C@@]23C[C@@H](O)[C@@]4(O)[C@@H](C[C@H](O)C4(C)C)[C@](C)(O)[C@@H]2CCC1[C@H]3O (stereo not given in full)	1.15
CO/C1=C\C(C)=C\[C@@H](C)[C@@H](O)[C@@H](C)C/C(C)=C/C=C/[C@H](OC)[C@@H]([C@@H](C)[C@@H](O)[C@H](C)[C@@]2(O)C[C@@H](O)[C@H](C)[C@@H](C(C)C)O2)OC1=O	1.29
COC[C@H]([C@@H](O)[C@@H](O)C(=O)NCC[C@@H](C)c1nc(/C=C/C[C@H]2OC3(C[C@H](O)[C@H]2C)OC([C@@H](C[C@@H](O)[C@@H](C)[C@@H](O)[C@@H](C)/C=C(C)/C(C)=C/C=C/C(C)=C\C#N)OC)[C@@H](OP(=O)(O)O)C3(C)C)co1)N(C)C (stereo not given in full)	1.44
C=C(C)[C@H]1O[C@H]2CC[C@@]3(C)[C@@](O)(CC[C@H]4[C@@H]5OC(C)(C)[C@H]6C[C@@H]7C(=C)Cc8c(Cl)cc9[nH]c(c5c9c8[C@@]76O)[C@@]43C)[C@]23O[C@@H]3[C@H]1O	1.48
CCCCC/C=C\C/C=C\C/C=C\C/C=C\CCCC(=O)NC1CC1	0.962
O=C(CCC/C=C\C[C@@H]1[C@@H](/C=C/[C@@H](O)COc2cccc(C(F)(F)F)c2)[C@H](O)C[C@@H]1O)NC(CO)CO	0.862
